Source: PubChem BioAssay
Rows were chosen to be rich in hits. Some 3.8% of all compounds tested hit in one or more screens of this group.
hERG WT inh = inhibitors of human wildtype KCNH2 potassium channel. U2OS, BacMam KCNH2, thallium flux FluxOr; stronger effect = lower value. activity change, % at 1.84 µM. 0.37% of 340,000 active. AID 720551;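 active means maximum activity change below -70%; inconclusive means maximum activity change between -70% and -50%; inactive means maximum activity change above -50%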; further: on the % scale 0 is the no-effect control and ±100 the full control effect
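U2OS cells were transduced with wild-type KCNH2 virus (2.03 x 10^8 / mL) for 4 h at room temperature, then cultured overnight at 37 C. Thallium flux was read with FluxOr dye. Rate constants were normalized to DMSO controls.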
MBNL1 CUG block = inhibitors of human MBNL1 binding to CUG repeat RNA; TR-FRET MBNL1-His/biotin-(CUG)12 binding, 665/545 ratio; Potency, µM (top dose mostly 57.5 µM), for the others: top-dose activity change, negative = inhibition, most hits filed as inhibitors; 0.036% of 280,000 active; AID 2675; active means well fitted inhibition curve with a large enough effect in the signal ratio, with a control signal flat, not every such curve was filed as active; inconclusive means small, poorly fitted or top-dose-only effect, or effect the other way, or a change in a side signal; inactive means no such curve, though single readings can be large or run the other way; the % refers to the signal ratio; further: potency means the concentration at half of the fitted maximal effect; on the % scale 0 is the no-effect control and ±100 the full control effect
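MBNL1-His + Biotin-(CUG)12, cpd titration 92 nM–58 uM; Tb anti-His Ab 0.055 ng/ul, SA-XL665 5 nM (final); 60 min RT; ratiometric 665/545 nm, Ex 340 nm; normalized to buffer and full-complex controls.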
KCNH2 3.1 inh = blocks the human KCNH2 3.1 channel isoform; 0.95% of 340,000 active; AID 720553; activity change, % (tested at about 1.8 µM); U2OS KCNH2 3.1, thallium flux FluxOr; stronger effect = lower value;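 active means maximum activity change below -70%; inconclusive means maximum activity change from -70% to -50%; inactive means maximum activity change above -50%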;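 further: thallium influx rate constant from kinetic fluorescence after stimulation buffer; on the % scale 0 is the no-effect control and ±100 the full control effect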
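U2OS cells transduced with KCNH2 3.1 mutant virus (1.77 x 10^8 /mL, 4 h), plated overnight at 37 C, loaded 45 min with FluxOr dye plus Red40 quencher. Thallium flux rate constant from kinetic reads after stimulation buffer, normalised to controls.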
CBFb-RUNX1 inh = CBF-beta/RUNX1 interaction disruption; Q01196+Q13951; AlphaScreen CBFb-His/RUNX1-biotin binding, biochemical; Potency, µM (top dose mostly 59.8 µM), without a hit: top-dose activity, negative = inhibition, most hits filed as inhibitors; 230,000 tested, under 10 active; AID 1477; further: % of control where 0% means no effect
Target sequence (Q01196 whole entry, looked up): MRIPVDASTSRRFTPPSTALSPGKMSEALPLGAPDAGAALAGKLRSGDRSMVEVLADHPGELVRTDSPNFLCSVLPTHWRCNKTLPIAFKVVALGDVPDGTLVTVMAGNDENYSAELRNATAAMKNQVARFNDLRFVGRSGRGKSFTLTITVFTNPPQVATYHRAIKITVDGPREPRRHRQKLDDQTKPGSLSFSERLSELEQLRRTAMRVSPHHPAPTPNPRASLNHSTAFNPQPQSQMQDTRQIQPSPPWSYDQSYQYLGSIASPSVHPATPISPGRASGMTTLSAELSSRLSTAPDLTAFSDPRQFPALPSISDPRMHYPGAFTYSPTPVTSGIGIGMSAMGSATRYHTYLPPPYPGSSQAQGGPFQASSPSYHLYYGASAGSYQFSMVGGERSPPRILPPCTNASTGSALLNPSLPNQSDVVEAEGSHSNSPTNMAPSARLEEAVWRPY
Target sequence (Q13951 whole entry, looked up): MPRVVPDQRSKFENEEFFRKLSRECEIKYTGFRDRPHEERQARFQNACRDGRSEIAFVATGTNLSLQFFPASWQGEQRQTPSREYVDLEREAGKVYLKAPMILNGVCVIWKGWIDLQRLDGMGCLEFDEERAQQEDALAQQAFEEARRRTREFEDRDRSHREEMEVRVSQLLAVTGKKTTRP
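His-tagged CBF-beta and biotinylated RUNX1 (30 nM each) were premixed 20 min at room temperature, exposed to compound for 15 min, then given nickel-chelate and streptavidin AlphaScreen beads (50 ng each). After 90 min, AlphaScreen signal was read.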
PLK1 PBD inh = blocks phosphopeptide binding to human PLK1 polo-box domain. Potency, µM, for the others: max response, negative = inhibition, hits mostly inhibitors. 2.8% of 360,000 active. Plk1 PBD binding of FITC phosphopeptide, fluorescence polarization. P53350; further: potency means the concentration at half of the fitted maximal effect; series mostly up to about 57 µM; on the % scale 0 is the no-effect control and ±100 the full control effect; nearly all actives have a fitted effect of over 65% in size
VDR inh = inhibitors of human vitamin D receptor; 0.93% of 400,000 active; P11473; VDR-SRC2-3 peptide fluorescence polarization, 2 h; Potency, µM, for the others: max response, negative = inhibition, hits mostly inhibitors; further: potency means the concentration at half of the fitted maximal effect; on the % scale 0 is the no-effect control and ±100 the full control effect
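VDR–SRC2-3 interaction, FP format. Cmpds 23 nl via pintool, brief spin, 2 h ambient incubation.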
The depositor's hits bear a star; i = inactive; u = inconclusive; x = not tested or not shown; ! = not confirmed by another sample; [ ] = dose if it differs, or a comment. Unless noted, the call rests on the fitted dose curve; in most records, active means well fitted curve in the direction sought with a large enough effect; inconclusive means small, poorly fitted or top-dose-only effect, or another doubt; inactive means no such curve, though single readings can be large; an effect the other way counts as inactive or inconclusive.

SMILES | hERG WT inh | MBNL1 CUG block | KCNH2 3.1 inh | CBFb-RUNX1 inh | PLK1 PBD inh | VDR inh
CN(CC(=O)Nc1ccc2c(c1)CCC2)CC(=O)Nc1ccccc1Br | x | 1.8% | 26.3 | 0.0% | 6.7µM* | u
COc1ccc(NC(=O)CN2C(=O)COc3ccc(S(=O)(=O)NC4CCCC4)cc32)cc1OC | x | x | x | x | x | -1.0%
O=C(COC(=O)CNC(=O)C1CCCCC1)NC1CC1 | x | x | x | x | x | 5.1%
CC(C)Cc1ccc(-c2cc(=O)[nH][nH]2)cc1 | -5.4 | -6.8% | -4.3 | -5.0% | 16.8µM* | -21.3%
COC(=O)c1ccc(NC(=O)CC2C(=O)N(c3ccc(C)cc3)C(=O)N2Cc2ccc(OC)cc2)cc1 (stereo unspecified) | x | x | x | x | x | 3.6%
CC(C)c1nnc(SCC(=O)N2CCc3ccccc32)n1N | -8.4 | -6.0% | 10.1 | -10.5% | u | 79.4µM*
CN1C[C@@H]2C(c3ccc(C(F)(F)F)cc3)C3(c4ccc(C#N)cc4)CC2(C3)[C@H]1c1ccccc1 (stereo partly specified) | -102.1* | -0.7% | -91.6* | u | -6.7% | 17.8%
Cc1ccsc1C(=O)C1CCCN(Cc2cccn2-c2ccc(Cl)cn2)C1 (stereo unspecified) | -106.5* | 13.2% | -14.8 | -0.9% | -14.2% | -11.1%
O=c1c2[nH]c3ccccc3c2nc(SCc2cccc(F)c2)n1-c1ccccc1 | x | x | x | x | x | 14.8%
COc1ccc(CNC(=O)Cn2ccc3cc(S(=O)(=O)N4CCCCCC4)ccc32)c(OC)c1 | x | x | x | x | x | 2.2%
Cc1oc(-c2ccc(Cl)cc2)nc1CN1CCCC(C(=O)NCCc2ccccc2)C1 (stereo unspecified) | x | x | x | x | x | -12.7%
O=[N+]([O-])c1ccccc1S(=O)(=O)N1CCN(c2nc(-c3cccs3)nc3ccccc23)CC1 | x | x | x | x | x | -4.9%
CC[C@@H](C)C(NC(=O)OC(C)(C)C)c1cn([C@@H](CCCCNC(=O)OC(C)(C)C)C(=O)N2CCN(C(=O)OC(C)(C)C)CC2)nn1 (stereo partly specified) | -290.5* | 2.8% | -5.0 | 12.5% | 2.7% | -1.6%
Cc1cc(N2CCN(c3ccc(F)cc3)CC2)nc2cc(O)ccc12 | u | -0.3% | -79.2* | -5.3% | 4.7% | 18.5%
CCNC(=O)NC(=O)CSc1ccc2ccccc2c1 | -7.1 | -3.8% | -2.9 | 13.1% | 26.7µM* | u
CCN(C(=O)CSc1nc2ccccc2c(=O)n1-c1cccc(C)c1)C1CCS(=O)(=O)C1 (stereo unspecified) | -16.7 | -0.1% | 2.9 | 3.9% | 26.7µM* | -13.8%
CC(=O)C1=C(C)OC2(O)c3ccccc3C(=O)C12O (stereo unspecified) | -4.2 | u | -1.8 | 3.8% | -12.1% | 1.58µM*
CCCNC(=O)c1ccc(N2CCC3(CC2)CC(c2cccc(Br)c2)=NO3)c(NC(=O)c2ccc(Br)cc2)c1 | -82.7* | x | -111.0* | x | 7.8% | -16.9%
CC1Cc2ccccc2N1C(=O)c1ccc2nccnc2c1 (stereo unspecified) | -13.0 | 10.8% | -7.3 | x | 1.7% | -5.6%
COc1cc2nc(C3CCC3)n(NC(=O)COc3ccccc3)c(=O)c2cc1OC | -3.8 | 9.0% | -8.8 | -4.7% | 26.7µM* | u
CCOC(=O)c1c(-c2ccccc2)csc1NC(=O)c1nc(SCC)ncc1Cl | x | x | x | x | x | 18.4%
CN1CCN(c2ncnc3ccc(-c4ccoc4)cc23)CC1 | x | x | x | x | x | 44.7µM*
Cc1ccc(S(=O)(=O)Nc2nc(C)c(C(=O)Nc3ccccc3)s2)cc1 | -0.4 | -11.5% | 6.1 | -4.2% | -4.3% | 7.8%
CCCc1cc(=O)oc2cc(OCc3ccc(OC)cc3)c(Cl)cc12 | -17.9 | -14.8% | -73.8* | 5.5% | -18.4% | 23.5%
COc1cc(C(=O)N(Cc2ccc(F)cc2)Cc2ccco2)cc(OC)c1OC | x | x | x | x | x | 5.1%
SMILES | hERG WT inh | MBNL1 CUG block | KCNH2 3.1 inh | CBFb-RUNX1 inh | PLK1 PBD inh | VDR inh
O=C(Nc1ccccc1)N(O)c1ccc(Cl)cc1 | -6.0 | 2.3% | 0.0 | 3.2% | -7.4% | 28.2µM*
COc1ccc(-c2csc(NNC3=NCCCCC3)n2)cc1 | -0.4 | 8.2% | -12.4 | -2.2% | 6.7µM* | u
CC(=O)NCCc1nc2ccccc2n1CCCCOc1ccccc1 | 5.5 | 2.0% | 2.2 | x | -7.2% | 0.2%
C[C@H]1Cc2c(-c3ccccc3)nc3c(c2CO1)CN(C(=O)C1CCCCC1)CC3 | x | x | x | 5.8%[13.1 µM] | x | x
COc1ccccc1N1CCN(c2nc(-c3ccc(C)cc3)nc3ccccc23)CC1 | x | x | x | x | x | 10.6%
COc1ccc2[nH]c(=O)c(CN(Cc3nnnn3Cc3ccco3)C3CCCCC3)cc2c1 | -10.1 | 7.5% | -25.5 | u | u | 79.4µM*
CC1CN(C(=O)Nc2ccc(C(=O)NCCc3ccccc3)cc2)c2ccccc2S1 (stereo unspecified) | x | x | x | x | x | 4.9%
Cc1ccc(C(=O)CCS(=O)(=O)c2ccc(F)cc2)cc1 | -0.6 | -0.8% | 7.7 | x | 9.47µM* | 25.1µM*
COCCNc1ncnc2ccc(-c3ccccc3OC)cc12 | x | x | x | x | x | -6.6%
